A number with no mark means an inactive call. Results filed as inconclusive are left out. Where a call stands in place of a potency, no number is given. The source made the active and inactive calls. Unless noted, calls come from the whole dose curve; as a rule, active = well fitted curve in the direction sought with a large enough effect; inconclusive = small, poorly fitted or top-dose-only effect, or another doubt; inactive = no such curve, though single readings can be large; an effect the other way counts as inactive or inconclusive.
Key:
[1] = qHTS to identify inhibitors of the type 1 interferon - major histocompatibility complex class I in skeletal muscle: primary screen against the NCATS Pharmaceutical Collection (AID 1347407);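 note: luminescence of HiBiT knocked into endogenous HLA-B as interferon-induced MHC class I level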
In short: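 Compounds […] were added to CRISPR-engineered HLA-B-HiBiT C25cl48 human myoblasts with 4.0 ng/ml IFN-beta. After 24 hrs at 37 C, cells were lysed and HiBiT luminescence measured.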

[2] = qHTS for inhibitors of adenylyl cyclases using a fission yeast platform: a pilot screen against the NCATS LOPAC library (AID 1347410)
In short: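 GFP from fbp1-GFP reporter, read by Acumen laser cytometry, indicates AC inhibition in fission yeast expressing AC9, GNAS and PDE4D2. Cells grown 18 h in the dark at 30C with compounds, final up to 57 uM.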

[3] = molecular target: Protein phosphatase 1D (Homo sapiens) (UniProt O15297); test: RapidFire Mass Spectrometry qHTS Assay for Modulators of WT P53-Induced Phosphatase 1 (WIP1) (AID 1347424);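 note: amount of dephosphorylated VEPPL-S-QETFS peptide product formed by WIP1; series mostly up to about 63 µM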
In short: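 10 nM WIP1 preincubated with compounds 1 hr at room temperature in pH 7.5 Tris buffer with 30 mM MgCl2, 1 mM TCEP; 2 uM VEPPL-pS-QETFS phosphopeptide for 5 min, formic acid quench; dephosphorylated product quantified by RapidFire MS against labelled standard.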

[4] = molecular target: Protein phosphatase 1D (Homo sapiens) (UniProt O15297); test: Rhodamine-PBP qHTS Assay for Modulators of WT P53-Induced Phosphatase 1 (WIP1) (AID 1347425)
In short: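 WIP1 (5 nM final) was preincubated with compound for 1 hour at room temperature. It then dephosphorylated 10 uM VEPPL-pS-QETFS peptide in Tris-HCl pH 7.5 with 30 mM MgCl2. Released Pi was detected by 10 uM Rh-PBP fluorescence (ex 525/em 598 nm) read at 1-min intervals for 11 min, as delta f1 - f0.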

[5] = Validation qHTS assay for inhibitors of Activation Induced Cytidine Deaminase (AID): UDG Counterscreen signal (AID 1347427)
In short: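 Counterscreen read of UDG activity (2 U/mL, 4/3x) in the FRET deamination format with AID (1 uM, 4/3x), DJC20/DJC23 substrates (250 nM, 4x), 4 h at room temperature. NaOH stop, fluorescence at 560 ex/665 em.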

[6] = molecular target: Single-stranded DNA cytosine deaminase (Homo sapiens) (UniProt Q9GZX7); test: Validation qHTS assay for inhibitors of Activation Induced Cytidine Deaminase (AID): AID signal (AID 1347429)
In short: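 AID and UDG were combined and compounds added at final up to 114 uM, then DJC20/DJC23 FRET substrate was added for 4 hr at room temperature. NaOH was then added for 30 min before fluorescence was read at 540/590 nm.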

[7] = Primary qHTS for inhibitors of La Crosse Virus (LACV) - induced cell death in SH-SY5Y cells (AID 1508616);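 note: top concentration of the series differs between compounds; higher means more rescue of cells from virus-induced death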
In short: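 Luminescent ATP readout (ATPLite 1step, 5 min room temperature) measured rescue from LACV-induced death after 6 days of infection at 0.01 MOI; normalized to infected DMSO wells and uninfected DMSO wells.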

[8] = molecular target: Calcium and integrin-binding protein 1 (Homo sapiens) (UniProt Q99828); test: Validation qHTS for Identification of Calcium Integrin Binding protein 1 (CIB1) Competitor (AID 1508618)
In short: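 Fluorescence polarization with 1 uM CIB1-GST and 100 nM FITC-alphaIIb peptide in HEPES pH 7.4, NaCl, 5 mM CaCl2, Tween20. Compounds at up to 114 uM final, preincubated with protein 15 min; read after 15 min more at RT.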

[9] = molecular target: Calcium and integrin-binding protein 1 (Homo sapiens) (UniProt Q99828); test: Primary qHTS for Identification of Calcium Integrin Binding Protein 1 (CIB1) Competitor (AID 1508620); note: potency is the fitted concentration of half-maximal effect
In short: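 Fluorescence polarization competition: GST-tagged CIB1 (1 uM final) preincubated with compound 15 min at room temperature, then FITC-labelled alphaIIb peptide (100 nM final) added. After 15 min at room temperature, polarization read at Ex 480/Em 540.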

[10] = molecular target: Cytochrome P450 2C9 (Homo sapiens) (UniProt P11712); test: Cytochrome P450 family 2 subfamily C member 9 (CYP2C9) small molecule antagonists: luciferase biochemical (cell-free) qHTS assay (AID 1645842; active = well fitted curve in the direction sought with a large enough effect in the repeat runs; an effect the other way counts as inactive or inconclusive; note: nearly all actives have a fitted effect of over 55% in size; note: potency is the fitted concentration of half-maximal effect)
In short: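 Luminescence, after 20 min with luciferin detection reagent, reflected CYP2C9 turnover during a 1 h NADPH-driven reaction at 37C. Enzyme-substrate mix contained 0.4% bovine serum albumin and was preincubated with compound 10 min at room temperature.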

[11] = molecular target: Papain (Carica papaya) (UniProt P00784); test: Primary qHTS assay for inhibitors of the protease papain (AID 1645873);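 note: papain turnover of Z-FR-AMC read as the AMC fluorescence gain over 10 min; series mostly up to about 50 µM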
[12] = qHTS to identify inhibitors of the type 1 interferon - major histocompatibility complex class I in skeletal muscle: primary screen against the NCATS LOPAC collection (AID 1347405);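 note: lytic HiBiT luminescence reporting HLA-B protein level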; note: potency is the fitted concentration of half-maximal effect
In short: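 Immortalized human C25cl48 myoblasts with HiBiT knocked into endogenous HLA-B*08:01 were stimulated with 4.0 ng/ml IFN-beta and given compounds in a 7-point, 1:4.3 titration from 46 uM final; after 24 hrs, lytic HiBiT luminescence was read.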

[13] = molecular target: Cytochrome P450 2D6 (Homo sapiens) (UniProt P10635); test: Cytochrome P450 family 2 subfamily D member 6 (CYP2D6) small molecule antagonists: luciferase biochemical (cell-free) qHTS assay (AID 1645840; active = well fitted curve in the direction sought with a large enough effect in the repeat runs; an effect the other way counts as inactive or inconclusive; note: nearly all actives have a fitted effect of over 55% in size; note: potency is the fitted concentration of half-maximal effect)
In short: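 P450-Glo luminescent screen: recombinant CYP2D6 enzyme–proluciferin substrate mix preincubated with compound 10 min at room temperature, then NADPH regeneration added for 1 h at room temperature. Detection reagent added for 20 min; luciferin light read as relative luminescence units.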

[14] = molecular target: Calcium and integrin-binding protein 1 (Homo sapiens) (UniProt Q99828); test: Confirmatory qHTS for Identification of Calcium Integrin Binding Protein 1 (CIB1) Competitor (AID 1508617); note: nearly all actives have a fitted effect of over 65% in size
In short: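 FP competition: CIB1-GST (1 uM final) in 5 mM HEPES pH 7.4, 125 mM NaCl, 5 mM CaCl2, 0.01% Tween20 preincubated 15 min RT with compounds (up to 114 uM), then FITC-alphaIIb peptide (100 nM), 15 min RT; Ex 480/Em 540.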

[15] = Primary qHTS for small molecule stabilizers of the endoplasmic reticulum resident proteome: Secreted ER Calcium Modulated Protein (SERCaMP) assay (AID 1508630)
In short: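 GLuc-SERCaMP-expressing SH-SY5Y cells, pretreated 16 h with compound, are challenged with thapsigargin to empty ER calcium stores; after 4 h, coelenterazine is added directly to the medium and luminescence is imaged.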

[16] = A High-Content qHTS Against Drug Library for the Identification of Small Molecules that Inhibit DYT1 Early Onset Primary Dystonia-Associated Cell Pathology (AID 1645839; calls by dose curve; note: series mostly up to about 46 µM)
In short: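 Flp-In T-REx 293 cells with tetracycline-inducible EGFP-delE hTOR1A (WT EGFP-hTOR1A as reference), 800 cells/well; compound added with tetracycline, 48 h at 37 C. Fixed, permeabilized cells imaged; %pathology (punctate TorsinA) primary, cell count counterscreen.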

[17] = Cell Viability qHTS for small molecule stabilizers of the endoplasmic reticulum resident proteome (AID 1508629); conditions: cell viability counter-screen, 100 nM thapsigargin for final 4 h;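 note: human SH-SY5Y neuroblastoma cells carrying the GLuc-SERCaMP reporter; compound exposure about 46 h in total before the viability read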

Cytochrome P450 2C9 (Homo sapiens), sequence (P11712 whole entry, looked up): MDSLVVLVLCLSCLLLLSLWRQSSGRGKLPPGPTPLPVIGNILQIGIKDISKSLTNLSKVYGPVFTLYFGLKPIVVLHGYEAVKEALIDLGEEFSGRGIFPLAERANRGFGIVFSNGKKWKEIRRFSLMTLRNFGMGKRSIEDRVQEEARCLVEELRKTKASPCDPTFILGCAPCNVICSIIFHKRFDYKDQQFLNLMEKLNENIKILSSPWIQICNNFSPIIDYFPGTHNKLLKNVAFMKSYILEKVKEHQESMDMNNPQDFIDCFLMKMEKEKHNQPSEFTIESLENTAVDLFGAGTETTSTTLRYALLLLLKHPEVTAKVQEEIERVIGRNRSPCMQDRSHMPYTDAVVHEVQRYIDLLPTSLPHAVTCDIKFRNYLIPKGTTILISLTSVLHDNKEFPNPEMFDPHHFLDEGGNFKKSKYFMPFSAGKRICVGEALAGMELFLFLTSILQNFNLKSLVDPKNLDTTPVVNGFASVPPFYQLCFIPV
Calcium and integrin-binding protein 1 (Homo sapiens), sequence (Q99828 whole entry, looked up): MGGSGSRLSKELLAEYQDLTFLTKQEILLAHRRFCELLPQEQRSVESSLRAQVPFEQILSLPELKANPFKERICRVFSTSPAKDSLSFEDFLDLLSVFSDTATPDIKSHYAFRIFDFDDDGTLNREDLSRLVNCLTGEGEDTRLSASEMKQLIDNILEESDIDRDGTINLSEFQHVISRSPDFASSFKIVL
Single-stranded DNA cytosine deaminase (Homo sapiens), sequence (Q9GZX7 whole entry, looked up): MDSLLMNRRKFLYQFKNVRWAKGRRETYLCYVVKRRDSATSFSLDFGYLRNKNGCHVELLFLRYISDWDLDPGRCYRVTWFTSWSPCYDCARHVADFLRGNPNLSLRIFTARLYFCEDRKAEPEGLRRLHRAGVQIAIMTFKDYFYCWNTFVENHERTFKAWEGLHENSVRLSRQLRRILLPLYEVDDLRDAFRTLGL
Cytochrome P450 2D6 (Homo sapiens), sequence (P10635 whole entry, looked up): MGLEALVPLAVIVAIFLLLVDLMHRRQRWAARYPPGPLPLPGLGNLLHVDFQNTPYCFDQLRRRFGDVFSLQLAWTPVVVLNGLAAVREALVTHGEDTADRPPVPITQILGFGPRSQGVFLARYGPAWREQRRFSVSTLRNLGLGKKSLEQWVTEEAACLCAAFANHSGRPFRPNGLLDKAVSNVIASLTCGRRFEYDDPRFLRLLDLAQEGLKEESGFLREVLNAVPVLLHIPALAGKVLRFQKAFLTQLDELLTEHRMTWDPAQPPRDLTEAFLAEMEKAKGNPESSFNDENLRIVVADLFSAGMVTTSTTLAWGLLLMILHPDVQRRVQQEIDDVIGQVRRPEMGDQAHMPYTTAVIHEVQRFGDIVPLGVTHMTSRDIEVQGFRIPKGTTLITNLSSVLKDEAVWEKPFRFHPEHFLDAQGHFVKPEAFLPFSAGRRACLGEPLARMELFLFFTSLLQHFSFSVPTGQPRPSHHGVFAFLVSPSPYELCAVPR
Papain (Carica papaya), sequence (P00784 whole entry, looked up): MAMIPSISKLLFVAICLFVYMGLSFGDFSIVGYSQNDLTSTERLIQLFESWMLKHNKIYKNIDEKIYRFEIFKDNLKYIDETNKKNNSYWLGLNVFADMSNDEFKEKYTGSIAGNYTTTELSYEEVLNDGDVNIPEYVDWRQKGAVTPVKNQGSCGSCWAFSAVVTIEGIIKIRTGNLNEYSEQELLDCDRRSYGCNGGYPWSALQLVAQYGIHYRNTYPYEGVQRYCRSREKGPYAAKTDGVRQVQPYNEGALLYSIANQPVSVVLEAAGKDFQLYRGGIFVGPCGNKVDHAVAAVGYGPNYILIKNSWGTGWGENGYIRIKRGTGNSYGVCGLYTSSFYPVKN
Protein phosphatase 1D (Homo sapiens), sequence (O15297 whole entry, looked up): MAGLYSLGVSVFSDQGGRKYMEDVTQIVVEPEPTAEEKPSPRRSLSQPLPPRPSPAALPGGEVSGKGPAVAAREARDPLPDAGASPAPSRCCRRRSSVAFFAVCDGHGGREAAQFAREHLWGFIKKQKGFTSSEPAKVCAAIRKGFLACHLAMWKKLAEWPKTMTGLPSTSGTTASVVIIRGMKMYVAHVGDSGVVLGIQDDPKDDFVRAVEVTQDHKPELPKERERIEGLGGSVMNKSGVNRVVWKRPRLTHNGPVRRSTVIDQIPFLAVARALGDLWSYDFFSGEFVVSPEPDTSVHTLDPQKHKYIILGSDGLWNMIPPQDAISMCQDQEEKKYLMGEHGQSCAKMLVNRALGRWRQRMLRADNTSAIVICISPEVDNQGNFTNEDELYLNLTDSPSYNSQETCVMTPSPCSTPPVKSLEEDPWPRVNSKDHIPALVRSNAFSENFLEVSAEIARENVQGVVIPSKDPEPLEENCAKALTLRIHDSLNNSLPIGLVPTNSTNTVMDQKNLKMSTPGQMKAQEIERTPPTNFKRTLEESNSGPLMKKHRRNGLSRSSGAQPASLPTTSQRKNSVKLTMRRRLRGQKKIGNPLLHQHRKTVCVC

Structure (SMILES) | Potency [1] | outcome [2] | Potency [3] | outcome [4] | outcome [5] | Potency [6] | Potency [7] | outcome [8] | Potency [9] | Potency [10] | Potency [11] | Potency [12] | Potency [13] | outcome [14] | Potency [15] | Potency [16] | max response [17] [%]
Cc1ccc(=O)n(-c2ccccc2)c1 | inactive | inactive | inactive | inactive | inactive | inactive | inactive | inactive | inactive | inactive | inactive | – | – | – | – | – | –
C[C@]12CC[C@@H]3c4ccc(O)cc4C[C@@H](CCCCCCCCCS(=O)CCCC(F)(F)C(F)(F)F)[C@H]3[C@@H]1CC[C@@H]2O (stereo partly drawn) | – | inactive | inactive | inactive | – | inactive | inactive | inactive | inactive | 1.38 µM (active) | inactive | inactive | inactive | – | – | – | –
COC(=O)[C@H]1[C@H]2C[C@@H]3c4[nH]c5cc(OC)ccc5c4CCN3C[C@H]2C[C@@H](OC(=O)c2cc(OC)c(OC)c(OC)c2)[C@@H]1OC | inactive | inactive | inactive | inactive | inactive | inactive | inactive | inactive | inactive | – | – | – | 15.5 µM (active) | – | – | – | –
C[n+]1cc2c3c(ccc2c2ccc4cc5c(cc4c21)OCO5)OCO3 | – | inactive | inactive | inactive | – | – | – | inactive | 14.1 µM (active) | – | inactive | 1.78 µM (active) | – | inactive | – | – | –
Cc1nc2ccccn2c(=O)c1CCN1CCC(C(=O)c2ccc(F)cc2)CC1 | inactive | inactive | inactive | inactive | inactive | inactive | inactive | inactive | inactive | inactive | – | – | 2.19 µM (active) | – | inactive | inactive | –
CCN(CC)CC(=O)Nc1c(C)cccc1C | inactive | inactive | inactive | inactive | inactive | – | inactive | inactive | inactive | – | inactive | – | – | – | – | inactive | –
CN(C)CCCN1c2ccccc2Sc2ccccc21 | inactive | inactive | inactive | inactive | inactive | inactive | inactive | inactive | inactive | – | inactive | – | – | – | – | – | -13.5
C=CCc1ccccc1OCC(O)CNC(C)C (stereo not drawn) | inactive | inactive | inactive | inactive | inactive | inactive | inactive | inactive | inactive | inactive | inactive | – | – | – | – | inactive | –
CSc1ccc(C(=O)c2[nH]c(=O)[nH]c2C)cc1 | inactive | inactive | inactive | inactive | inactive | – | – | inactive | inactive | inactive | inactive | – | – | – | inactive | inactive | –
COCCOC(=O)C1=C(C)NC(C)=C(C(=O)OC(C)C)C1c1cccc([N+](=O)[O-])c1 (stereo not drawn) | inactive | inactive | inactive | inactive | inactive | inactive | inactive | inactive | inactive | – | inactive | – | – | – | – | – | –
CCOC(=O)c1cnc2c(cnn2CC)c1NN=C(C)C | inactive | inactive | inactive | inactive | inactive | – | inactive | inactive | inactive | 13.8 µM (active) | – | – | – | – | – | inactive | 4.21
CCN(CC)CCOCCOC(=O)C1(c2ccccc2)CCCC1 | inactive | inactive | inactive | inactive | – | inactive | inactive | inactive | inactive | inactive | inactive | – | – | – | – | inactive | –
CN(C)CCCN1c2ccccc2Sc2ccc(C(F)(F)F)cc21 | inactive | inactive | inactive | inactive | inactive | – | inactive | – | – | inactive | inactive | – | 0.0977 µM (active) | – | – | – | –
CCCC(C(=O)OCCN(CC)CC)(c1ccccc1)c1ccccc1 | inactive | inactive | inactive | inactive | inactive | inactive | inactive | – | inactive | 6.17 µM (active) | inactive | – | 0.0347 µM (active) | – | – | – | –
C(=C\c1ccccc1)/CN1CCN(C(c2ccccc2)c2ccccc2)CC1 | inactive | inactive | inactive | inactive | inactive | inactive | inactive | inactive | inactive | – | inactive | – | – | – | – | – | –
O=c1[nH]c(=O)n([C@H]2C[C@H](O)[C@@H](CO)O2)cc1Br | inactive | inactive | inactive | inactive | inactive | – | inactive | inactive | inactive | inactive | inactive | – | – | – | – | inactive | –
CCCNC(C)C(=O)Nc1ccccc1C (stereo not drawn) | inactive | inactive | inactive | inactive | – | inactive | inactive | inactive | inactive | inactive | inactive | – | – | – | inactive | inactive | –
CC1=C(C)C(=O)C(CCCCC#CCCCC#CCO)=C(C)C1=O | inactive | inactive | inactive | inactive | inactive | inactive | inactive | inactive | inactive | 3.09 µM (active) | inactive | – | 4.9 µM (active) | – | – | – | –
c1ccc2c(c1)CCCC2C1=NCCN1 (stereo not drawn) | inactive | inactive | inactive | inactive | – | inactive | inactive | inactive | inactive | – | inactive | – | – | – | inactive | inactive | –
COc1cc(Cc2cnc(N)nc2N)cc(OC)c1OC | inactive | inactive | inactive | inactive | inactive | inactive | inactive | inactive | inactive | inactive | – | – | inactive | – | – | inactive | –
CCn1nc(C(=O)O)c(=O)c2cc3c(cc21)OCO3 | inactive | inactive | inactive | inactive | inactive | inactive | inactive | inactive | inactive | – | inactive | – | – | – | – | inactive | –

Reference: PubChem BioAssay (NCATS)
